Hit rate of the full screen: of about 410,000 compounds, about 2,000 (0.49%) were called active. Where a call stands in place of a potency, no number is given. Roughly 8% stayed inconclusive and do not appear here. Calls follow the shape of the full dose curve; tested in HEK293 reporter line. Many of the other results were omitted from the sample, so actives are more common in it than they were.
Potency is read from the fitted curve at half-maximal effect.

The experiment is described as follows: qHTS Assay for Foot and Mouth Disease Virus Antivirals: Primary Screen against the MLPCN compound library. Also: nearly all actives have a fitted effect of over 55% in size. Conditions: FMDV antiviral cell-based qHTS; series mostly up to 57.9 µM.
Take `Cc1cccc(-n2nnnc2SCC(=O)NCC2CCCO2)c1` (centres undefined): the Potency result was “inactive”.

As to `Cc1ccc(S(=O)(=O)Nc2nc(C)c(C)s2)cc1`, the Potency entry is “inactive”.

On to `CCCNC(=O)c1ccc(-c2nc3ccccc3s2)s1`, for which the Potency is 14.1 µM (active).

With `CCOc1ccc(CN2CCNC(=O)C2CC(=O)NCCc2nc(C)c3c(n2)CCC3)cc1` (centres undefined), the Potency result was “inactive”.

Turning to `CC(=O)N1CC=C2C(C#N)=C(N)C(C#N)(C#N)C(CCc3ccccc3)C2C1` (centres undefined), the Potency entry was “inactive”.

With `O=C(O)c1ccccc1-c1nc2ccccc2n1-c1ccccc1`, the Potency result was “inactive”.

On to `CCn1c(=S)sc2c(=O)n(CC(=O)Nc3cccc(Cl)c3)c(C)nc21`, for which the Potency entry is “inactive”.

As to `O=C(/C=C/Nc1ccccc1F)c1ccc(Br)cc1`, the Potency is 12.6 µM (active).

`COc1cccc2cc(C(=O)NCc3ccc(Cl)cc3)c(=N)oc12`: the Potency entry was “inactive”.

As for `CC(C)Oc1ccc(C(=O)Nc2ccc3oc(-c4ccncc4)nc3c2)cc1`, the Potency result was “inactive”.

As to `O=C(c1cc2ccc3cccnc3c2[nH]1)N1CCCCC1`, the Potency is 14.1 µM (active).

On to `Cc1ccc(OCC(=O)Nc2ccc3c(c2)nc(CCNC(=O)c2ccco2)n3C)cc1`, for which the Potency result was “inactive”.

As to `Cc1ccc(C(=O)COC(=O)c2cc(Cl)ccc2O)cc1[N+](=O)[O-]`, the Potency entry is “inactive”.

Take `COc1ccc(C(=O)NCC(=O)N2CCN(C(=O)c3ccco3)CC2)cc1[N+](=O)[O-]`: the Potency entry was “inactive”.

As for `CCOC(=O)c1ccccc1NC(=O)CN1CCC(n2nnc3cc(C(F)(F)F)ccc32)CC1`, the Potency result is “inactive”.

As to `Fc1ccc(CN2CCN3CCCC3C2C2CCCCC2)cc1F` (centres undefined), the Potency entry is “inactive”.

`CCn1c(N2CCN(S(=O)(=O)c3ccccc3C(F)(F)F)CC2)nc2ccccc21`: the Potency entry was “inactive”.

Turning to `COC(=O)C1=C(C)N(c2cccc3ccccc23)C(=O)C1`, the Potency entry was “inactive”.

As to `CSc1ccc(/C=C/c2nc3ccccc3n2S(=O)(=O)c2ccc(F)c(C)c2)cc1`, the Potency was 20 µM (active).

Consider `CCCCn1c(N)c(N(CCC(C)C)C(=O)c2ccc3c(c2)OCO3)c(=O)[nH]c1=O`, for which the Potency entry was “inactive”.

Turning to `Cc1ccc(Cl)c(OCCN2CCc3ccccc3C2)c1`, the Potency entry was “inactive”.

Regarding `CCn1c(=O)c(C(=O)NCc2ccc(OC)c(OC)c2)c(O)c2ccccc21`, the Potency entry was “inactive”.

Take `CCC(C)NC(=O)c1cc(-c2ccccc2O)on1` (centres undefined): the Potency result is “inactive”.

Regarding `Cc1ccc2c(CC(=O)N3CCN(S(=O)(=O)c4cccs4)CC3)coc2c1`, the Potency entry was “inactive”.

Consider `Cc1cc2sc3ccc(C#CC4(O)CCCCC4)cc3c(=O)c2cc1C`, for which the Potency entry was “inactive”.

Regarding `CCN1CCN(C(=O)C2CCN(c3nnc(C)c4c(C)n(-c5ccc(C)cc5)nc34)CC2)CC1`, the Potency result is “inactive”.

On to `Cc1ccc(-c2ccnc3nc(Sc4ncc(C(F)(F)F)cc4Cl)nn23)cc1`, for which the Potency result is “inactive”.

For the molecule `COc1ccc(CC(=O)Nc2nc(-c3ccc(OC)c(OC)c3)cs2)cc1OC`, the Potency result is “inactive”.

For `Cc1ccc(C)c(Nc2cc(C)nc3ccccc23)c1`, the Potency result is “inactive”.

Consider `Cc1ccc(C(=O)COC(=O)c2cccc(NC(=O)c3ccc([N+](=O)[O-])cc3[N+](=O)[O-])c2)cc1`, for which the Potency was 20 µM (active).

Regarding `CCOC(=O)Cc1csc(NC(=O)COc2ccc(OC)cc2)n1`, the Potency result is “inactive”.

Turning to `COc1ccc(CN2C(=O)NC(=O)/C(=C/c3ccoc3)C2=O)cc1`, the Potency entry was “inactive”.

As to `COc1ccc(N2CCN(C(=O)CN3CCSc4ccccc43)CC2)cc1`, the Potency result is “inactive”.

Consider `CCOc1ccc(CNC(=O)CCCn2ccc3cc(S(=O)(=O)N4CCCC4)ccc32)cc1`, for which the Potency entry was “inactive”.

Regarding `COc1ccc(NS(=O)(=O)c2cc(NC(=O)c3ccc(=O)[nH]c3)ccc2N2CCOCC2)cc1`, the Potency entry is “inactive”.

For the molecule `CC1=CN2C(=N)/C(=C/c3ccco3)C(=O)N=C2S1`, the Potency is 12.6 µM (active).

`Cc1nn2cc(-c3ncc(C(F)(F)F)cc3Cl)cnc2c1Br`: the Potency was 8.91 µM (active).

Turning to `COc1ccc(N2CCOCC2)c(NC(=O)c2cc3ccccc3o2)c1`, the Potency entry is “inactive”.

Regarding `O=C(N/N=C/c1cccc([N+](=O)[O-])c1)c1ccc(CN2CCOCC2)cc1`, the Potency result was “inactive”.

Take `CCC(C)n1c(S(=O)(=O)O)nc2ccccc21` (centres undefined): the Potency result is “inactive”.

For `CCC(=O)N(Cc1ccc2c(c1)OCO2)Cc1cc2cc(OC)ccc2[nH]c1=O`, the Potency entry is “inactive”.

As for `CN1C(=O)N(CC(=O)Nc2cccc(S(=O)(=O)N(C)c3ccccc3)c2)C(=O)C12CCCCC2`, the Potency result was “inactive”.

Take `O=C(c1ccc(F)cc1)N1CCC(c2nc(-c3ccc(S(=O)(=O)N4CCCC4)cc3)no2)CC1`: the Potency result was “inactive”.

As to `Cc1nc2nc(-c3ccc(Cl)cc3)cn2nc1C`, the Potency is 10 µM (active).

With `CC1(C(=O)Nc2cccc(Oc3ccccc3)c2)CCN1Cc1cccc2c1OCO2` (centres undefined), the Potency result was “inactive”.

As for `Cc1nc(SCC(=O)Nc2nc3ccccc3s2)c(C#N)c(C)c1C`, the Potency result is “inactive”.

Regarding `O=C(NCc1ccc(F)cc1)c1cc(Sc2ccc(F)cc2F)nc2ccccc12`, the Potency result is “inactive”.

Consider `O=C(COc1ccc2c3c(c(=O)oc2c1)CCC3)N1CCN(c2ccc(F)cc2)CC1`, for which the Potency result is “inactive”.

For the molecule `O=C1Nc2ccc(Br)cc2/C1=C/C(=O)c1ccccc1`, the Potency result is “inactive”.

As to `COc1cccc(/C=N/NC(=O)c2nc(-c3ccccc3)cc(-c3ccccc3)n2)c1`, the Potency entry is “inactive”.

On to `CCOCCc1nnc(NC(=O)CS(=O)(=O)Cc2ccccc2)s1`, for which the Potency entry was “inactive”.

Take `O=C(OC(C(=O)Nc1ccc(Cl)cc1C(F)(F)F)c1ccccc1)c1c(Cl)cccc1Cl` (centres undefined): the Potency entry was “inactive”.

Take `Cc1nc(SCC(=O)NCCc2ccccc2)nc(C)c1C`: the Potency entry is “inactive”.

On to `CC(C)(C)n1ncc2c(=O)n(CC(=O)NCc3ccccc3)cnc21`, for which the Potency is 20 µM (active).

In the case of `COc1ccc(/C=N/NC(=O)c2nonc2C)cc1`, the Potency was 11.2 µM (active).

With `Cc1ccc(CC2CC(=O)N(Cc3ccco3)C2=O)cc1` (centres undefined), the Potency entry is “inactive”.

Regarding `COc1ccc(NC(=O)c2[nH]c(C)c(C(C)=O)c2C)cc1`, the Potency entry is “inactive”.

Consider `Cc1ccc(N/C=C/C(=O)c2ccccc2)cc1C`, for which the Potency is 7.94 µM (active).

For the molecule `Cc1ccc(C(=O)Nc2ccccc2C(=O)O)cc1S(=O)(=O)Nc1ccccc1`, the Potency result was “inactive”.

In the case of `Cc1ccc(-c2noc(CCC(=O)NCCN3CCc4ccccc4C3)n2)cc1`, the Potency entry was “inactive”.

As to `Cc1ccc(N2C(=O)CC(N3CCN/C3=C3\CC/C(=C\c4ccccc4)C3=O)C2=O)cc1` (centres undefined), the Potency result was “inactive”.

`O=C(Nc1ccccc1Cc1ccccc1)c1ccccc1NS(=O)(=O)c1ccc(Cl)s1`: the Potency result is “inactive”.

Consider `Brc1ccc(-c2cn3ccccc3n2)cc1`, for which the Potency was 11.2 µM (active).

In the case of `Cc1noc(C)c1COc1ccc(C(=O)N2CCN(c3ccccn3)CC2)cc1`, the Potency result is “inactive”.

On to `CCOc1ccc2nc(NS(=O)(=O)c3ccc(NC(C)=O)cc3)sc2c1`, for which the Potency entry is “inactive”.

In the case of `CC1CCc2sc(C(=O)N3CCN(c4ncccn4)CC3)cc2C1` (centres undefined), the Potency entry is “inactive”.

Take `Cc1ccccc1CN1CCc2nc(N3CCN(c4ccccn4)CC3)ncc2C1`: the Potency was 15.8 µM (active).

In the case of `O=C(CCCc1nc2ccccc2s1)N1CCN(S(=O)(=O)c2cccs2)CC1`, the Potency was 25.1 µM (active).

Take `COc1ccc(-c2noc(C3CC(=O)N(c4cc(C)cc(C)c4)C3)n2)cc1` (centres undefined): the Potency entry is “inactive”.
